The values that follow come from PubChem BioAssay (NCATS).

The target in test [1] is Cytochrome P450 3A4 (Homo sapiens) (UniProt P08684). Briefly: qHTS Assay for Inhibitors and Substrates of Cytochrome P450 3A4 (AID 884). Further: nearly all actives have a fitted effect of over 50% in size. Further: potency means the concentration at half of the fitted maximal effect. The gist of the method:
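Luminescent readout of luciferin produced by CYP3A4 (20 nM) dealkylation of Luciferin-PPXE, 25 uM (its KM). NADPH-driven reaction ran 60 min at RT after 10 min compound preincubation; data scaled to 57 uM ketoconazole as 100% inhibition.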
Background: Quantitative high-throughput screening tests each substance at several concentrations.

Test [2] in a line: Confirmation and Secondary Assay for Modulators of Hemoglobin Beta Chain Splicing at IVS2 654 locus (AID 910).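 Further: HeLa cells stably carrying EGFP split by mutant beta-globin IVS2-654 intron; per-well total GFP intensity by laser scanning cytometry after 2-day treatment.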 The gist of the method: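 Readout: per-well total peak green fluorescence (488 nm ex, 500–520 nm em) from objects 5–250 µm, reflecting correct splicing of an EGFP-654 reporter. Compounds were applied for 2 days at 37 °C to overnight-plated HeLa EGFP-654 cells; controls were DMSO and 500 nM IVS2-654 PNA.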

Test [3] can be described thus: Confirmation and Secondary Assay for Modulators of Hemoglobin Beta Chain Splicing at IVS2 705 locus (AID 930).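 Further: HeLa cells stably expressing the EGFP-705 splicing reporter; GFP fluorescence per well restored by corrected splicing of the IVS2-705 intron in EGFP.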 Put shortly: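 Per-well GFP, captured at 1 x 8 µm resolution with 488 nm excitation, served as the read-out for HeLa EGFP-705 cells incubated 2 days with test compound versus DMSO.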
Test [4] is described as follows: S16 Schwann cell viability assay (CellTiter-Glo assay) (AID 624031).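 Further: native untransfected S16 rat Schwann cells; nearly all actives have a fitted effect of over 70% in size.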 The gist of the method: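 Rat S16 Schwann cells without reporter constructs received compound or DMSO for 24 h at 37 °C under 5% CO2. Cellular ATP was then quantified by CellTiter-Glo luminescence, with vehicle wells defined as 0% activity and cell-free wells as reference.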
(In general: In ATP-based viability assays light output follows the ATP content of the culture.)

Test [5] in a line: S16 Schwann cell PMP22 intronic element firefly luciferase assay (AID 624032). Further: nearly all actives have a fitted effect of over 30% in size. Further: potency means the concentration at half of the fitted maximal effect. The gist of the method: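 Luciferase reporter of PMP22 intronic-element expression in stably transfected S16 rat Schwann cells, read by ONE-Glo luminescence after 24 h compound exposure at 37 C. Activity scaled between DMSO (0%) and positive-control PTC124; concentration-effect curves quality-classified.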

The test system of the next test is CP203. In words: qHTS profiling for inhibitors of Plasmodium falciparum proliferation (AID 504749). Further: nearly all actives have a fitted effect of over 60% in size. Further: potency means the concentration at half of the fitted maximal effect. The following applies: P. falciparum in erythrocytes, SYBR Green DNA, 72 h; series mostly up to 12.8 µM. Put shortly: (§1)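 In a 72 h erythrocytic culture (37 C, humidified, 5% CO2) at 2.5% hematocrit and 0.3% starting parasitemia, compounds were tested; SYBR Green I in detergent lysis buffer stained parasite DNA overnight.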

A further test relates to CP215. Described as above. To be noted: P. falciparum in erythrocytes, SYBR Green DNA, 72 h; series mostly up to 12.8 µM. Put shortly: as §1
A further test relates to CP260. Described as above. To be noted: P. falciparum in erythrocytes, SYBR Green DNA, 72 h; series mostly up to 12.8 µM. The gist of the method: as §1
A further test concerns CP335. The test is described as above. The following applies: P. falciparum in erythrocytes, SYBR Green DNA, 72 h; series mostly up to 12.8 µM. Put shortly: as §1
In a further test the test system is DFO2036. Described as above. To be noted: P. falciparum in erythrocytes, SYBR Green DNA, 72 h; series mostly up to 12.8 µM. Put shortly:
as §1

Another test relates to DIV17. Described as above. To be noted: P. falciparum in erythrocytes, SYBR Green DNA, 72 h; series mostly up to 12.8 µM. Put shortly:
as §1

The subject of a further test is GB4. The description is as above. The following applies: P. falciparum in erythrocytes, SYBR Green DNA, 72 h; series mostly up to 12.8 µM. The gist of the method: as §1
The next test concerns ICS. Described as above. To be noted: P. falciparum in erythrocytes, SYBR Green DNA, 72 h; series mostly up to 12.8 µM. Put shortly: as §1
For a further test, the system named is W2. Described as above. The following applies: P. falciparum in erythrocytes, SYBR Green DNA, 72 h; series mostly up to 12.8 µM. The gist of the method:
as §1

A further test deals with 7G8. The test is described as above. To be noted: P. falciparum in erythrocytes, SYBR Green DNA, 72 h; series mostly up to 12.8 µM. Put shortly:
as §1

The target in test [6] is Cytochrome P450 3A4 (Homo sapiens) (UniProt P08684). In words: qHTS Assay for Activators of Cytochrome P450 3A4 (AID 885). Further: nearly all actives have a fitted effect of over 65% in size. The gist of the method: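 Luminescent readout of luciferin formed from 25 uM Luciferin-PPXE (KM level) by 20 nM CYP3A4 in 200 mM KPO4, with 60 min NADPH-driven reaction at room temperature after 10 min compound exposure. Ketoconazole (57 uM) defined 100% inhibition.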
Cytochrome P450 3A4 (Homo sapiens), sequence (P08684 whole entry, looked up): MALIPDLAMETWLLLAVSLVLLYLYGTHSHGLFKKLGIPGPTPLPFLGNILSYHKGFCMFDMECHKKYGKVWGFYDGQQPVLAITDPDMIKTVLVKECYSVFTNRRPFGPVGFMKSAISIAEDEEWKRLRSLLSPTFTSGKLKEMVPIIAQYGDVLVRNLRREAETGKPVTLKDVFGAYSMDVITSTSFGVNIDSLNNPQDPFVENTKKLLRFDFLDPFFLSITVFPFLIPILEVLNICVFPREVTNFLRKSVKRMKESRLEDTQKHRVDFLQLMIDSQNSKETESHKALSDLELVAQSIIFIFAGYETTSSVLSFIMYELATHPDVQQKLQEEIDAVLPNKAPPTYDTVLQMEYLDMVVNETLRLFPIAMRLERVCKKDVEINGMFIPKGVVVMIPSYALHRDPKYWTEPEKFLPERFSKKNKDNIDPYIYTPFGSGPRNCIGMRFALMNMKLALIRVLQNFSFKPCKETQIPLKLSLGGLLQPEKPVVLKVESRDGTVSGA

The structures appear in SMILES notation. Results filed as inconclusive are left out. Active and inactive are the calls of the source. The call rests on the fitted dose curve; in most records, active means well fitted curve in the direction sought with a large enough effect; inconclusive means small, poorly fitted or top-dose-only effect, or another doubt; inactive means no such curve, though single readings can be large; an effect the other way counts as inactive or inconclusive.

In the case of `CC1(C)OC2CO[C@]3(COS(N)(=O)=O)OC(C)(C)OC3C2O1` (some centres not stated), the Potency result (in [1]; in test [2]; in test [3]; in [5]; with CP203; in the test with CP215) was “inactive” throughout. For the same compound, the Potency result with CP260, with CP335, in the test with DFO2036, with DIV17, in the test on GB4 and with ICS was “inactive” each time. Besides, the Potency entry in the test on W2 was “inactive”. For the same compound, in [4], the compound was classed as inactive.
`CC1(C)SC2C(N3C(=O)C(c4ccccc4)NC3(C)C)C(=O)N2C1C(=O)O` (configuration not stated): the Potency result (in test [1]; in [2]; in [5]; in the test on 7G8; in the test with CP203; with CP215) was “inactive” each time. The Potency entry with CP260, in the test with CP335, in the test with DFO2036, in the test on DIV17, in the test on GB4 and in the test with ICS was “inactive” throughout. Also, the Potency result with W2 was “inactive”. Besides, in [4], the result was inactive.
`COC1C=CO[C@@]2(C)Oc3c(C)c(O)c4c(O)c(c(C=NN5CCN(C)CC5)c(O)c4c3C2=O)NC(=O)/C(C)=C\C=CC(C)C(O)[C@@H](C)C(O)C(C)[C@H](OC(C)=O)C1C` (some centres not stated): in test [3], the Potency entry was “inactive”. The compound was called inactive in test [4]. Also, the Potency in test [5] is 20300 nM (active); with 7G8 it was 112 nM (active); with CP203, 4260 nM (active); in the test on CP215, 4260 nM (active); with CP260 it was 1410 nM (active); in the test on CP335 it was 953 nM (active). For the same compound, the Potency in the test on DFO2036 was 3550 nM (active); with DIV17 it was 269 nM (active); in the test on GB4 it was 953 nM (active); in the test on ICS it was 89.1 nM (active); in the test on W2, 120 nM (active).
With `OCC1OC([S-])[C@H](O)C(O)C1O.[Au+]` (some centres not stated), the Potency result (in test [2]; in test [3]; in test [5]; in the test on CP203; with CP215; with CP260) was “inactive” in each case. For the same compound, the Potency result in the test on CP335, in the test with DIV17, in the test with GB4 and with ICS was “inactive” in each case. In addition, in test [4], the compound was classed as inactive.
`COc1c(O)cc(O)cc1O`: the Potency result in test [6], in test [2] and in test [3] was “inactive” throughout.
`CCC1OC(=O)C(C)[C@@H](O[C@H]2C[C@@](C)(OC)C(O)C(C)O2)C(C)[C@@H](O[C@@H]2OC(C)CC(N(C)C)C2O)[C@@](C)(O)CC(C)C(=O)[C@@H](C)C(O)[C@]1(C)O` (some centres not stated): the Potency result (in [6]; in [2]; in test [3]; in test [5]; in the test with 7G8; in the test on CP203) was “inactive” each time. In addition, the Potency entry in the test with CP215, with CP260, with DFO2036, with DIV17, in the test with GB4 and in the test on ICS was “inactive” each time. In addition, the result in [4] was inactive.
As to `O=C1OC(CO)C(O)C(O)C1O` (configuration not stated), the Potency result (in test [2]; in test [3]; in [5]; with 7G8; with CP203; with CP215) was “inactive” in each case. The Potency entry with CP260, in the test with CP335, with DFO2036, in the test with DIV17, in the test with GB4 and in the test on ICS was “inactive” each time. Besides, the Potency result in the test on W2 is “inactive”. Further, the outcome in test [4] was inactive.
In the case of `CC(C)C1CCC(C(=O)NC(Cc2ccccc2)C(=O)O)CC1` (configuration not stated), the Potency entry (in test [1]; in [2]; in [3]; in [5]; in the test with 7G8; in the test with CP203) was “inactive” throughout. The Potency entry with CP215, with CP260, in the test on CP335, in the test on DFO2036, in the test on DIV17 and in the test with GB4 was “inactive” in each case. Also, the Potency entry in the test on ICS and in the test with W2 was “inactive” throughout. The compound was classed as inactive in test [4].
As for `CC1=C(CCC(=O)O)c2cc3nc(cc4[nH]c(cc5[nH]c(cc1n2)c(C)c5C(C)O)c(C)c4C(C)O)C(C)=C3CCC(=O)O` (configuration not stated), the Potency entry in [1], in [2] and in test [3] was “inactive” in each case.
Regarding `Nc1nc2ncc(CNc3ccc(C(=O)NC(CCC(=O)O)C(=O)O)cc3)nc2c(=O)[nH]1` (configuration not stated), the Potency entry (in test [1]; in test [2]; in test [3]; in the test with 7G8; in the test with CP203; in the test on CP260) was “inactive” each time. Further, the Potency result in the test with CP335, in the test with DFO2036, with DIV17, in the test on GB4, with ICS and with W2 was “inactive” in each case. The call in test [4] was inactive.
For `COc1cc(C2c3cc4c(cc3C(O[C@@H]3OC5COC(c6cccs6)OC5C(O)C3O)C3COC(=O)C23)OCO4)cc(OC)c1O` (some centres not stated), the Potency was 6310 nM (active) in test [1]; 631 nM (active) in the test on 7G8; 3790 nM (active) with CP203; 4260 nM (active) with CP215; 1120 nM (active) in the test on CP260; 1690 nM (active) in the test with CP335. Besides, the Potency with DFO2036 is 1120 nM (active); in the test with DIV17 it was 4260 nM (active); in the test on GB4, 2390 nM (active); with ICS, 1260 nM (active); in the test on W2, 1200 nM (active). For the same compound, the Potency result in [6], in [2] and in test [3] was “inactive” each time. Further, in [4], the compound was classed as inactive.
`C[C@@H]1O[C@@H](O[C@H]2[C@H](Oc3cc(O)c4c(c3)O[C@H](c3ccc(O)cc3)CC4=O)O[C@H](CO)[C@@H](O)[C@@H]2O)[C@H](O)[C@H](O)[C@H]1O`: in test [1], the Potency entry is “inactive”.
For `CC(=O)[C@]1(O)CCC2C3C=C(Cl)C4=CC(=O)C5CC5[C@@]4(C)C3CC[C@]21C` (some centres not stated), the Potency entry (in test [2]; in test [3]; in [5]; in the test on CP203; in the test on CP215; with CP260) was “inactive” each time. The Potency result in the test with CP335, with DFO2036, with DIV17, with GB4, in the test on ICS and in the test on W2 was “inactive” in each case. Moreover, the call in test [4] was inactive.
Turning to `CC[C@@]12CCCN3CCc4c(n(c5ccccc45)[C@](O)(C(=O)OC)C1)C32` (some centres not stated), the Potency result (in [2]; in test [3]; in [5]; in the test on CP203; with CP215; in the test with CP260) was “inactive” each time. Besides, the Potency entry in the test with CP335, in the test with DFO2036 and in the test with GB4 was “inactive” in each case. In addition, the outcome in test [4] was inactive.
